Reference: PubChem BioAssay (NCATS)
Results filed as inconclusive are left out. Active and inactive are the calls of the source. The call rests on the fitted dose curve; in most records, active means well fitted inhibition curve with a large enough effect; inconclusive means small, poorly fitted or top-dose-only effect; inactive means flat fitted curve, though single readings scatter. Where a SMILES comes first, the peptide text is derived from it. [ ]: non-standard residue; d: D form.

Tests used:
CRL-7250 = normal cell line; assay: Cytotoxic Profiling of Annotated Libraries Using Quantitative High-Throughput Screening (AID 1296008); conditions: Five cell lines viability, CellTiter-Glo ATP luminescence, 48-72 h; max response: hits give low values; on max response: on the % scale 0 is the no-effect control and ±100 the full control effect
Procedure, shortened: (§1)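 Cells exposed to compounds for 48 or 72 hr at 37 degrees Celsius. Viability read as ATP-coupled luminescence with CellTiter-Glo after 10 min at room temperature.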

HEK293 = assay: as above; conditions: Five cell lines viability, CellTiter-Glo ATP luminescence, 48-72 h; max response: hits give low values
Procedure, shortened: as §1

HaCat = assay: as above; conditions: Five cell lines viability, CellTiter-Glo ATP luminescence, 48-72 h; max response: hits give low values
Procedure, shortened: as §1

KB-3-1 = assay: as above; conditions: Five cell lines viability, CellTiter-Glo ATP luminescence, 48-72 h; max response: hits give low values
Procedure, shortened: as §1

NIH3T3 = assay: as above; conditions: Five cell lines viability, CellTiter-Glo ATP luminescence, 48-72 h; max response: hits give low values
Procedure, shortened: as §1

HEK293T = assay: qHTS assay to identify novel small-molecules to repurpose for Merkel cell carcinoma treatment (AID 1296009); conditions: MCC and control cell lines, CellTiter-Glo viability, 72 h; series mostly up to 44.8 µM
Procedure, shortened: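 CellTiter-Glo luminescence after 72 hr compound exposure at 37 degree celsius gave cell viability. Libraries NPC and MIPE were run as 8- and 11-point dose responses; RLUs normalized to DMSO (negative) and no-cell (cytotoxicity) controls.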
Further: nearly all actives have a fitted effect of over 60% in size.

CC(C)C1=CC2=CCC3[C@](C)(CCC[C@@]3(C)C(=O)O)C2CC1=O (stereo partly drawn)
inactive: outcome (CRL-7250) | outcome (HEK293) | max response (HaCat) 1.19% | max response (KB-3-1) 8.65% | outcome (NIH3T3) | Potency (HEK293T)

CC1=C(CC(=O)O)c2cc(F)ccc2C1=Cc1ccc(S(C)(=O)=O)cc1
inactive: outcome (CRL-7250) | outcome (HEK293) | max response (HaCat) -6.44% | outcome (KB-3-1) | max response (NIH3T3) 4% | Potency (HEK293T)

CC1(CO)CC[C@]2(C(=O)O[C@@H]3O[C@H](CO)[C@@H](O)[C@H](O)[C@H]3O)CC[C@]3(C)C(=CCC4[C@@]5(C)C[C@H](O)[C@H](O[C@@H]6OC[C@@H](O)[C@H](O)[C@H]6O)[C@@](C)(CO)C5CC[C@]43C)C2C1 (stereo partly drawn)
inactive: outcome (CRL-7250) | outcome (HEK293) | max response (HaCat) -24.8% | outcome (KB-3-1) | max response (NIH3T3) 2.22% | outcome (HEK293T) inactive [at 9.27 µM]

COC1CC(=O)CCC(C)OC(=O)CC1O (stereo not drawn)
inactive: max response (CRL-7250) -4.48% | outcome (HEK293) | max response (HaCat) 1.84% | outcome (KB-3-1) | max response (NIH3T3) 4.21% | Potency (HEK293T)

COC(=O)[C@]12C(=O)C(C)=C(O)[C@@]1(C)C(C)=CC1[C@@]34CC[C@@H](OC(C)=O)C(C)(C)C3[C@H](C[C@]12C)OC4=O (stereo partly drawn)
inactive: max response (CRL-7250) 4.87% | outcome (HEK293) | max response (HaCat) -9.29% | max response (KB-3-1) 1.77% | max response (NIH3T3) 4.25% | Potency (HEK293T)

O=c1ccn([C@@H]2O[C@H](CO)[C@@H](O)[C@H]2O)c(=O)[nH]1
inactive: max response (CRL-7250) -8.67% | outcome (HEK293) | max response (HaCat) 3.94% | max response (KB-3-1) 0.253% | outcome (NIH3T3) | Potency (HEK293T)

C[C@@H]1O[C@@H](O[C@H]2[C@H](O[C@H]3[C@H](O[C@H]4CC[C@@]5(C=O)C(CC[C@]6(C)C5CC=C5C7CC(C)(C)C[C@@H](O)[C@]7(C)CC[C@]56C)C4(C)C)O[C@H](C(=O)O)[C@@H](O)[C@@H]3O)OC[C@@H](O)[C@@H]2O)[C@H](O)[C@H](O)[C@H]1O (stereo partly drawn)
inactive: outcome (CRL-7250) | outcome (HEK293) | max response (HaCat) -16.7% | max response (KB-3-1) 7.57% | outcome (NIH3T3) | outcome (HEK293T) inactive [at 9.27 µM]

C=CC1(C)CC2=CCC3C(C)(C(=O)O)CCCC3(C)C2CC1OC(C)=O (stereo not drawn)
inactive: outcome (CRL-7250) | outcome (HEK293) | max response (HaCat) -6.85% | max response (KB-3-1) 0.0592% | outcome (NIH3T3) | Potency (HEK293T)

COC(=O)C1=CO[C@@H](O[C@@H]2O[C@H](CO)[C@@H](O)[C@H](O)[C@H]2O)[C@@H]2[C@@H](C)[C@@H](O)C[C@H]12
inactive: max response (CRL-7250) -3.5% | outcome (HEK293) | max response (HaCat) -10.2% | outcome (KB-3-1) | max response (NIH3T3) 2.94% | Potency (HEK293T)

CC(=O)N[C@H](Cc1ccc(O)cc1)C(=O)N[C@H](CCCN=C(N)N)C(=O)N[C@H](Cc1ccccc1)C(N)=O (Ac-[dY]-[dR]-[dF]-NH2)
inactive: max response (CRL-7250) -2.02% | outcome (HEK293) | max response (HaCat) -6.09% | outcome (KB-3-1) | outcome (NIH3T3) | Potency (HEK293T)

C=C1CCC2C(C)(C(=O)O)CC(O)CC2(C)C1CC/C(C)=C/C(=O)O (stereo not drawn)
inactive: max response (CRL-7250) -3.85% | outcome (HEK293) | max response (HaCat) 3.69% | max response (KB-3-1) 5.42% | outcome (NIH3T3) | Potency (HEK293T)

CC(=O)O[C@H]1[C@H](Oc2ccccc2COC(=O)C2(O)C=CCCC2=O)O[C@H](CO)[C@@H](O)[C@@H]1O (stereo partly drawn)
inactive: max response (CRL-7250) 3.12% | outcome (HEK293) | max response (HaCat) 3.69% | max response (KB-3-1) 6.43% | max response (NIH3T3) 0.519% | Potency (HEK293T)

CC(CO[C@@H]1O[C@H](COC(=O)/C=C/c2ccc(O)c(O)c2)[C@@H](O)[C@H](O)[C@H]1O)C1(O)COC(=O)C1 (stereo partly drawn)
inactive: max response (CRL-7250) -2.89% | outcome (HEK293) | max response (HaCat) 3.48% | max response (KB-3-1) -4.71% | max response (NIH3T3) -5.15% | Potency (HEK293T)

COc1cc(/C=C/C(=O)OC(C)(C)C(OC2OC(CO)C(O)C(O)C2O)C(=O)OCc2ccc(OC3OC(CO)C(O)C(O)C3O)cc2)ccc1O (stereo not drawn)
inactive: max response (CRL-7250) -9.61% | outcome (HEK293) | max response (HaCat) 3.1% | max response (KB-3-1) 5.7% | outcome (NIH3T3) | Potency (HEK293T)

CC1=CC(=O)CC(C)(CO[C@@H]2O[C@H](CO)[C@@H](O)[C@H](O)[C@H]2O)C1(O)/C=C/C(C)=C/C(=O)O (stereo partly drawn)
inactive: outcome (CRL-7250) | outcome (HEK293) | max response (HaCat) -0.434% | outcome (KB-3-1) | outcome (NIH3T3) | Potency (HEK293T)

COc1cc(C2Oc3c(O)cc(CCCO)cc3C2CO)ccc1O[C@H]1O[C@H](C)[C@@H](O)[C@H](O)[C@@H]1O (stereo partly drawn)
inactive: max response (CRL-7250) 0.29% | outcome (HEK293) | max response (HaCat) 3.18% | outcome (KB-3-1) | max response (NIH3T3) -0.439% | Potency (HEK293T)

C[C@@H]1O[C@@H](O[C@H]2[C@H](O)[C@@H](O)[C@H](OC[C@H]3O[C@@H](OC(=O)[C@]45CCC(C)(C)C[C@H]4C4=CCC6[C@@]7(C)C[C@H](O)[C@H](O[C@@H]8O[C@H](CO)[C@@H](O)[C@H](O)[C@H]8O)[C@@](C)(C(=O)O)C7CC[C@@]6(C)[C@]4(C)CC5)[C@H](O[C@@H]4O[C@H](CO)[C@@H](O)[C@H](O)[C@H]4O)[C@@H](O)[C@@H]3O)O[C@@H]2CO)[C@H](O)[C@H](O)[C@H]1O (stereo partly drawn)
inactive: max response (CRL-7250) 2.51% | outcome (HEK293) | max response (HaCat) 4.68% | max response (KB-3-1) 7.15% | max response (NIH3T3) 3.41% | outcome (HEK293T) inactive [at 9.27 µM]

CC1=CC(=O)OC(C)(CC(C)(O)C(=O)O)C1 (stereo not drawn)
inactive: max response (CRL-7250) -4.45% | outcome (HEK293) | max response (HaCat) -5.61% | max response (KB-3-1) 6.61% | max response (NIH3T3) 0.862% | Potency (HEK293T)
